Source: the supplement of paper PMC10681739

How the values were obtained:
ETS1 [1] = target: T1, ETS1 (UniProt P14921); test: ETS1 binding intensity (PBM fluorescence), ETS1 alone (arbitrary fluorescence units); higher = stronger binding; settings: ETS1 concentration 1 nM; RUNX1 concentration 0 nM
T1 sequence: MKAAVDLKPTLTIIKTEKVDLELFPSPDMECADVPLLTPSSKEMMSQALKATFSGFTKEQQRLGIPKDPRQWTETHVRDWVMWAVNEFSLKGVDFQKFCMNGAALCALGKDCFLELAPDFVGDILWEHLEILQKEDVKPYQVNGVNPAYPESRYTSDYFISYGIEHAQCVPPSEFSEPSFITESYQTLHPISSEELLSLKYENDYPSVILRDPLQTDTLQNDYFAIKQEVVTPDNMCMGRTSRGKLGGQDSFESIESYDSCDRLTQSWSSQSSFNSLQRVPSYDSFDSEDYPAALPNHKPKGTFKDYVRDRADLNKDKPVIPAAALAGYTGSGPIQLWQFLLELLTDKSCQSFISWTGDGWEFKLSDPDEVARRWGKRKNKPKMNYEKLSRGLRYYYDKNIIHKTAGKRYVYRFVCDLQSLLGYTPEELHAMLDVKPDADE

ETS1 [2] = target: T1, ETS1; test: ETS1 binding intensity (PBM fluorescence) in presence of RUNX1, normalised to ETS1-only experiment (arbitrary fluorescence units); higher = stronger binding; settings: ETS1 concentration 1 nM; RUNX1 concentration 25 nM

## GAGGAAAAAGGAAACAGAAACTCCGCAACTTGCGCC
ETS1 [1]
  ETS1 binding intensity: 503
ETS1 [2]
  ETS1 binding intensity: 411

## TCGCATAGCCGGGAAGCGCGGTGGAGGTTGTTGGGG
ETS1 [1]
  ETS1 binding intensity: 428
ETS1 [2]
  ETS1 binding intensity: 473

## GCACCGTGGCACTTCCGCGAGCGCCGCAGGCCCTGC
ETS1 [1]
  ETS1 binding intensity: 461
ETS1 [2]
  ETS1 binding intensity: 360

## TGCACACATGAGGAAGGGGTAAGTGGTTTTCCCTAC
ETS1 [1]
  ETS1 binding intensity: 498
ETS1 [2]
  ETS1 binding intensity: 468

## ACAGGAAGTGAGGCTGTGAGGAGTTTGTGGTGTGTA
ETS1 [1]
  ETS1 binding intensity: 2080
ETS1 [2]
  ETS1 binding intensity: 4960

## TTTCTTCCTGTTTGCATCACCCCAAACCCACTATCA
ETS1 [1]
  ETS1 binding intensity: 514
ETS1 [2]
  ETS1 binding intensity: 469

## CTGTTCTCATCCGCCCGCTCTGAGTCACCCACACCT
ETS1 [1]
  ETS1 binding intensity: 465
ETS1 [2]
  ETS1 binding intensity: 441

## CCAGGGGCACACCGGAACCCACACCTGAAATCACAG
ETS1 [1]
  ETS1 binding intensity: 647
ETS1 [2]
  ETS1 binding intensity: 739

## TTTATCCTTATTTCCTGGCTTCGCCCACAAGCACAG
ETS1 [1]
  ETS1 binding intensity: 599
ETS1 [2]
  ETS1 binding intensity: 625

## CCACTAGCAGGAAAACGGGCCGAGGGACCGCAAGCA
ETS1 [1]
  ETS1 binding intensity: 395
ETS1 [2]
  ETS1 binding intensity: 688

## CCATGAGGAGGGAGGAAATAGTGGTACGAGGGCTGC
ETS1 [1]
  ETS1 binding intensity: 1040
ETS1 [2]
  ETS1 binding intensity: 1040

## CCTGTCTGCTTCCGCCCGGCTTCGGCCCACAGTCAA
ETS1 [1]
  ETS1 binding intensity: 511
ETS1 [2]
  ETS1 binding intensity: 441

## CTCAGCGGAAGAGCGGGCCTCTGGGCCGCAGTGACC
ETS1 [1]
  ETS1 binding intensity: 478
ETS1 [2]
  ETS1 binding intensity: 430

## TGGCTGTTCAGCCTTCCGCTTGTGGCTCCACCCCCG
ETS1 [1]
  ETS1 binding intensity: 594
ETS1 [2]
  ETS1 binding intensity: 493

## GCCTGAAGCAGAGGATGTGGCTTCTGGCCCTCCCCT
ETS1 [1]
  ETS1 binding intensity: 1460
ETS1 [2]
  ETS1 binding intensity: 1800

## CCTCCTGGGAACTTCCTGCGGGGGCCGAAGCTGAAG
ETS1 [1]
  ETS1 binding intensity: 640
ETS1 [2]
  ETS1 binding intensity: 660

## TACCGCTGCTTCCTGCCTGCGCGGTGAGCCTGTGCC
ETS1 [1]
  ETS1 binding intensity: 829
ETS1 [2]
  ETS1 binding intensity: 802
